# Source: PubChem BioAssay
# Active and inactive are the calls of the source.
# Legend:
# [1] = test system: PRMT1 (protein arginine N-methyltransferase 1); experiment: PRMT1 binders on small-molecule microarrays, primary screen, biochemical, small-molecule microarray, 635 nm fluorescence (AID 1088); details: small-molecule microarray binding, higher = more signal;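 note: binding of Prmt1 protein to compounds spotted on small-molecule microarray slides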
# [2] = yeast growth modulation, basal conditions, primary screen, YJM789 clinical isolate, OD600, 24 h (AID 1089);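 note: growth of clinical yeast isolate S. cerevisiae YJM 789 seeded 1000 cells per well; test concentration not given here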; details: S. cerevisiae YJM789 growth, higher = more signal, called active from +8 up or from −8 down
# [3] = fission yeast growth modulation, primary screen, strain 972, OD600, 24 h, no modulator (AID 1090);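 note: basal condition with compound alone and no growth modifier present; test concentration not given here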; details: S. pombe 972 growth, higher = more signal, called active from +8 up or from −8 down
# [4] = S. cerevisiae growth modulation with rapamycin, primary screen, strain BY4716, OD600, 96 h (AID 1091); details: higher = more signal, called active from +8 up or from −8 down; note: test concentration not given here
# [5] = molecular target: Torsin-1A-interacting protein 2 (Homo sapiens) (UniProt Q8NFQ8); experiment: LULL1 binders on small-molecule microarray, primary screen, cell lysate, human LULL1 lysate, 635/667 nm fluorescence (AID 1092); details: hLULL1 lysate binding, 635 nm fluorescence, higher = more signal;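 note: probe is lysate of COS7 cells overexpressing human LULL1; score merges per-feature 667 nm fluorescence with signal-to-noise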
# Sequence of Torsin-1A-interacting protein 2 (Homo sapiens) (Q8NFQ8 whole entry, looked up): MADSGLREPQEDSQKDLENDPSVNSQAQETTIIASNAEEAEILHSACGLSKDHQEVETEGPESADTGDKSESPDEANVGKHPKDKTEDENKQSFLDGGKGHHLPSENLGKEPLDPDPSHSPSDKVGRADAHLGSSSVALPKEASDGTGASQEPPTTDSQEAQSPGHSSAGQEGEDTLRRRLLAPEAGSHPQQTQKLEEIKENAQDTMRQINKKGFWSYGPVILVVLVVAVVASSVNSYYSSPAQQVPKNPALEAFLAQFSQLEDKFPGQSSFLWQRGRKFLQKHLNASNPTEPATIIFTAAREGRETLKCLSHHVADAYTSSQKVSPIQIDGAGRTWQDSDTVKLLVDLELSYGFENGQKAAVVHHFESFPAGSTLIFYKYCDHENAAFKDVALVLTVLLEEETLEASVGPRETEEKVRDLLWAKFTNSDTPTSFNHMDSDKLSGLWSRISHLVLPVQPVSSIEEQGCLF
# [6] = E. coli growth modulation, two-sided OD650, primary screen, E. coli filamentation project, strain DRC41, 24 h (AID 1093); details: OD650, 24 h, higher = more signal, called active from +8 up or from −8 down;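 note: MC1000 strain lacking acrAB efflux and sulA so SOS filamentation is blocked; test concentration not given here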
# [7] = small-molecule microarray binders of probe aLefty2, primary screen, biochemical, biotinylated probe, 635/667 nm fluorescence (AID 1094); details: higher = more signal;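 note: score merges spot fluorescence near 667 nm with spot signal-to-noise ratio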
# [8] = test system: Noggin (protein binding on small-molecule microarray); experiment: Noggin binders on small-molecule microarray, primary screen, biochemical, 635/667 nm fluorescence (AID 1095); details: 635 nm fluorescence, higher = more signal;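 note: score merges 667 nm feature fluorescence with signal to noise over triplicate slides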
# [9] = molecular target: Neurogenic locus notch homolog protein 3 (Homo sapiens) (UniProt Q9UM47); experiment: NOTCH3 binders on small-molecule microarray, primary screen, biochemical, 635/667 nm fluorescence (AID 1096); details: NOTCH3 binding, 635 nm fluorescence, higher = more signal
# Sequence of Neurogenic locus notch homolog protein 3 (Homo sapiens) (Q9UM47 whole entry, looked up): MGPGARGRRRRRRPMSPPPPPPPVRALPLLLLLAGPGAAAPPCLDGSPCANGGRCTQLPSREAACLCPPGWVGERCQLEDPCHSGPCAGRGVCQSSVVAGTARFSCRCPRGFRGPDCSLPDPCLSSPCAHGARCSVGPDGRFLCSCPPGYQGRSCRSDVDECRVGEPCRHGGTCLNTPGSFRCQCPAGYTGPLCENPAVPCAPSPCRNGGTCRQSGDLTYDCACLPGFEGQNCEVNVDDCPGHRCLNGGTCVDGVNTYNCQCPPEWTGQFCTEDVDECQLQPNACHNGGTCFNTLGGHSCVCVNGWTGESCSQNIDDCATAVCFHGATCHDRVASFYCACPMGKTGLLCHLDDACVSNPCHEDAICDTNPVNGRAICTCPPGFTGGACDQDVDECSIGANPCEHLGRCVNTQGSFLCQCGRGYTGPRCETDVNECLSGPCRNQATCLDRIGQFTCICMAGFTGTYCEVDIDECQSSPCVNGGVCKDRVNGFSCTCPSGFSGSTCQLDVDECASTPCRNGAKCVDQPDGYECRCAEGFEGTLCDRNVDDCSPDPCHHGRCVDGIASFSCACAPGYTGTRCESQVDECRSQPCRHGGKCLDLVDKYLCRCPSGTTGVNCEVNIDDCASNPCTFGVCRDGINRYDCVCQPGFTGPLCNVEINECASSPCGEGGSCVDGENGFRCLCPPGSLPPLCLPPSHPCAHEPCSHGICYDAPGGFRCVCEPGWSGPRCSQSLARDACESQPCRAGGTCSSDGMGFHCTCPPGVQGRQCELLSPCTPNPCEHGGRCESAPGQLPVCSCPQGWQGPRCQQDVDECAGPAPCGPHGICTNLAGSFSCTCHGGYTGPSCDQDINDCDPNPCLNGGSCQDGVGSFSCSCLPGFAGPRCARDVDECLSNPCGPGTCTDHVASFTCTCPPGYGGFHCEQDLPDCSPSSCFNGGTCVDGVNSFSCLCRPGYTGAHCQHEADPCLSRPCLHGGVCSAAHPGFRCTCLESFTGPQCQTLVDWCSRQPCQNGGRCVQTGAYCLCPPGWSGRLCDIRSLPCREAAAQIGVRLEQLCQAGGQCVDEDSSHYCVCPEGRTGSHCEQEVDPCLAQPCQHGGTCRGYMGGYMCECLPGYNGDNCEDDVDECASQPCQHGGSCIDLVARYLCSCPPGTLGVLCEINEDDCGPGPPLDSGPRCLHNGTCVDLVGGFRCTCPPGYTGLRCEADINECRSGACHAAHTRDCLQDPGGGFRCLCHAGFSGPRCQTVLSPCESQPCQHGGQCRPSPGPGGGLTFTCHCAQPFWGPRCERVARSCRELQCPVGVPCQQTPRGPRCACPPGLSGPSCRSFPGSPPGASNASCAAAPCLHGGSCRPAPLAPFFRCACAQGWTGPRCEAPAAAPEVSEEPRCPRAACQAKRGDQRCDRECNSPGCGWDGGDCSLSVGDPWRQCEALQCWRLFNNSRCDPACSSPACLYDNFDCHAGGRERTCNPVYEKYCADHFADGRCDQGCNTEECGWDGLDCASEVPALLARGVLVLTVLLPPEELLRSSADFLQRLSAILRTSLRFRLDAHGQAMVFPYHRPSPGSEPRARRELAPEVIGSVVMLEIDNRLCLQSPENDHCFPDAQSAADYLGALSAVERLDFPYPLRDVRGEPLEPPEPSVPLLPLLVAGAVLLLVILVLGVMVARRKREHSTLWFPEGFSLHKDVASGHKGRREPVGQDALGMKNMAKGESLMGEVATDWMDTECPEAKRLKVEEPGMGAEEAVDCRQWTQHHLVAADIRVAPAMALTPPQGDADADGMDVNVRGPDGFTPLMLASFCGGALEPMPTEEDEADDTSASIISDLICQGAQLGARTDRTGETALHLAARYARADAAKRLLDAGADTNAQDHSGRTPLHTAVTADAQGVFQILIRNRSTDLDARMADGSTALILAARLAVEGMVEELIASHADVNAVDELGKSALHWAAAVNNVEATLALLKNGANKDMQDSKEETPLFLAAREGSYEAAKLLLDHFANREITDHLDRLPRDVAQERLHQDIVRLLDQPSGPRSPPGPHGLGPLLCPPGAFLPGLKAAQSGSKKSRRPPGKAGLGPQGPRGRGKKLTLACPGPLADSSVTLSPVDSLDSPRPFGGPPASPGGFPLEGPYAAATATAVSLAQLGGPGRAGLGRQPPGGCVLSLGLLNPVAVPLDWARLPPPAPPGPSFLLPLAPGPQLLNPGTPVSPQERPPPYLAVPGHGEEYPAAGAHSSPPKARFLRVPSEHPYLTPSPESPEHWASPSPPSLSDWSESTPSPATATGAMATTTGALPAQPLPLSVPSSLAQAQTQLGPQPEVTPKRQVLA
# [10] = small-molecule microarray binders of probe aEGFR, primary screen, biochemical, biotinylated probe, 635/667 nm fluorescence (AID 1097); details: higher = more signal;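 note: probe is a biotinylated anti-EGFR antibody binding compounds printed on slides; score combines fluorescence near 667 nm and signal to noise of each spot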
Structure (SMILES),composite z-score [1],z-score [2],z-score [3],z-score [4],composite z-score [5],z-score [6],composite z-score [7],composite z-score [8],composite z-score [9],composite z-score [10]
Cc1ccc(S[C@]2(C(=O)NCCN3CCOCC3)CC(=O)N(C(C)C)[C@@H]2c2ccc(CO)cc2I)cc1,1.5,-2.73 (inactive),-1.75 (inactive),-0.616 (inactive),2.46,3.42 (inactive),0.126,-0.889,0.0467,-0.0234
C=C(CCCC)/C(=C/C[C@@H](OC(C)=O)c1cccc(OCCO)c1)c1cc(C(=O)OC)ccc1OC,1.57,-0.397 (inactive),0.86 (inactive),-0.709 (inactive),0.709,0.236 (inactive),-0.0524,0.656,0.0716,-0.0698
COCCCNC(=O)[C@@]1(c2ccc([N+](=O)[O-])cc2)CC(=O)N(C2CCCCC2)[C@@H]1c1ccc(CO)cc1I,1.54,-0.307 (inactive),-0.314 (inactive),-0.0938 (inactive),0.83,0.556 (inactive),0.0561,0.39,0.0429,-0.0967
C=CC[C@@]1(C(=O)NCCCOC)N=C(c2ccc(OCCCO)cc2)O[C@@H]1c1ccccc1CN=[N+]=[N-],1.55,-0.759 (inactive),-0.0094 (inactive),-0.966 (inactive),2.35,1.1 (inactive),0.258,1.01,1.12,0.0914
C=CCNC(=O)[C@H]1[C@@H]2C(=O)O[C@@H](c3ccccc3)[C@@H](c3ccccc3)N2[C@@H](c2ccc(O)cc2)[C@]12C(=O)Nc1ccc(C#CCC(C(=O)OC)C(=O)OC)cc12,0.526,0.357 (inactive),-0.213 (inactive),-0.836 (inactive),1.13,1.44 (inactive),-0.0478,0.614,-0.112,-0.102
COC(=O)[C@@]1(Cc2ccc(F)cc2)[C@H]2c3cc(C(=O)N4CCCC4)n(Cc4ccc(OC(F)(F)F)cc4)c3C[C@H]2CN1C(=O)c1ccccc1,-1.08,0.646 (inactive),0.693 (inactive),-0.16 (inactive),2.1,-1.01 (inactive),-0.0238,-1.2,-1.23,-0.0472
CC(C)Cc1ccc(CN2CC[C@@H](NC(=O)c3ccccc3)C2)cc1,-0.174,-0.216 (inactive),-21.2 (active),0.237 (inactive),-0.0003,-0.219 (inactive),-0.167,0.666,-0.0255,-0.157
O=C1C2C=CC(C(O)C3CCCCC3)N(Nc3ccccc3F)C2C(=O)N1c1ccccc1 (stereo not given),1.55,0.968 (inactive),-0.645 (inactive),0.515 (inactive),3.24,0.256 (inactive),0.79,0.0994,1.02,0.239
O=C1OC[C@@H](c2ccccc2)n2cc(/C=C/c3ccccc3)cc21,-0.329,-0.154 (inactive),-2.68 (inactive),0.614 (inactive),-0.0278,1.45 (inactive),-0.0042,-0.364,-0.0623,-0.108
C=C[C@H](C)[C@@H](OC(=O)Nc1ccc(SC)cc1)c1ccc(OCCO)cc1,0.191,0.613 (inactive),-0.583 (inactive),1.92 (inactive),1.84,0.441 (inactive),-0.0391,1.05,0.487,-0.225
C=CCC(OC(C)=O)[C@@H]1[C@@H](N(Cc2ccc(-c3ccccc3)cc2)C(=O)Cc2ccc(OC)cc2)c2cc(OCCCO)ccc2N1C(=O)Cc1ccc(OC)cc1 (stereo not given in full),0.622,-0.0563 (inactive),0.68 (inactive),-0.753 (inactive),0.436,-0.553 (inactive),0.0717,-0.19,-0.209,0.0101
COCCCNC(=O)[C@]1(Cc2ccccc2CN=[N+]=[N-])N=C(c2ccc(OCCCO)cc2)O[C@@H]1c1ccccc1N=[N+]=[N-],0.772,-0.499 (inactive),1.07 (inactive),4.98 (inactive),2.27,1.11 (inactive),0.862,0.0289,-0.217,0.371
O=C1c2ccccc2[C@](Cc2ccccc2I)(C(=O)NCCN2CCOCC2)[C@H](c2ccc(CO)cc2)N1Cc1ccccc1C(F)(F)F,1.56,-1.06 (inactive),-1.06 (inactive),-0.132 (inactive),2.95,-1.82 (inactive),-0.0376,0.307,1.01,-0.109
COC(=O)C(CC#Cc1ccc2c(c1)[C@]1(C(=O)N2)[C@H](C(N)=O)[C@H]2C(=O)O[C@H](c3ccccc3)[C@H](c3ccccc3)N2[C@@H]1c1ccccc1OCCO)C(=O)OC,1.56,2.79 (inactive),0.943 (inactive),5.37 (inactive),3.13,1.12 (inactive),-0.075,0.877,0.576,0.0167
